Bim-Mcl-1: disrupts Bim peptide binding to human Mcl-1; 190,000 compounds, 0.1% hits; inhibition, % at 10 µM; Bead-based flow cytometry, Bim peptide-Mcl-1 binding; in the data active = inhibition above about 40%;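 note: 0% = no compound tracer wells and 100% = peptide blocker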
Mcl1-Bid inh: Mcl-1/Bid interaction inhibition. Q07820. TR-FRET Mcl-1/Bid-Dy647 peptide binding, 1536-well. inhibition, % at 21.7 µM. 220,000 compounds, 0.97% hits;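 active = compounds that cut the binding signal by more than half at the single screening dose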;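 note: His-tagged Mcl-1 with europium anti-His antibody binding Bid BH3 peptide; 0% = Mcl-1 plus peptide wells and 100% = peptide-only wells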
p47phox inh: blocks human p47phox regulatory protein of NADPH oxidases | P14598 | p47phox/p22phox peptide binding, fluorescence polarization, 2 h | inhibition, % at 24.7 µM | 220,000 compounds, 0.53% hits;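 active = inhibition above about 30%, limit read from the data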;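 note: 0% = p47phox with labelled peptide and 100% = labelled peptide alone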
Target sequence (P14598 whole entry, looked up): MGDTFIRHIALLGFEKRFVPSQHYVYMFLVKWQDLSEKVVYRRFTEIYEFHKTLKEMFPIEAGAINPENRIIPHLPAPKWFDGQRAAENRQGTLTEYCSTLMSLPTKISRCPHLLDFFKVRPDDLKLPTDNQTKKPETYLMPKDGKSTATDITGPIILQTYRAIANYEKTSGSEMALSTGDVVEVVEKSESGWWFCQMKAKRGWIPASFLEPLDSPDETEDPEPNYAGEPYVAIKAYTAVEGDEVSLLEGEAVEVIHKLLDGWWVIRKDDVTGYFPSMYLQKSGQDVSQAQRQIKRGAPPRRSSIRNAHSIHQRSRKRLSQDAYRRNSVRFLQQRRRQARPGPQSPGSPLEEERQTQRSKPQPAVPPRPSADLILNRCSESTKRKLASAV
Mcl1 Noxa PPI: disrupts binding of human Mcl-1 to Noxa peptide; Q07820; TR-FRET Mcl-1/Noxa peptide binding, 2 h; inhibition, % at 21.7 µM; 220,000 compounds, 1.5% hits;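 active = compounds that cut the protein-peptide binding signal by more than 50% relative to plate controls in a single-dose test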;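 note: His-tagged Mcl-1 with rhodamine Noxa BH3 peptide and terbium anti-His antibody; 0% = Mcl-1 plus Noxa peptide wells and 100% = peptide-only wells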
Calpain2 inh: blocks pig calpain II enzyme activity; purified calpain II, fluorogenic peptide substrate, 30 min; inhibition, % at 16 µM; 220,000 compounds, 0.37% hits;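 active = inhibition above about 50%, limit read from the data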
14-3-3 Bad PPI: disrupts binding of bovine 14-3-3 zeta to phospho-Bad peptide; TR-FRET 14-3-3zeta/Dy647-pBad peptide displacement, 1 h; inhibition, % at 21.7 µM; P63103; AID 781; 220,000 compounds, 0.71% hits;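 active = inhibition above about 70%, limit read from the data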;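 note: 0% = full 14-3-3 plus peptide FRET controls and 100% = background without 14-3-3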
Target sequence (P63103 whole entry, looked up): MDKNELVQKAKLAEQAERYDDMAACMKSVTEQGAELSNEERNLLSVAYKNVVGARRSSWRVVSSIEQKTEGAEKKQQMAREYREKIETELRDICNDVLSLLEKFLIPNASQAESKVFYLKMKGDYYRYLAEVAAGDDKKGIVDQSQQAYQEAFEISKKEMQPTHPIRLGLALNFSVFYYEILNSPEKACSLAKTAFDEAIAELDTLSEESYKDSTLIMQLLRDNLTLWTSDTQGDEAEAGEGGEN
* hit, by the source's call; · = not tested or not shown; + = active, no number. Compounds with a hit are over-represented: about 3.4% of the library has one in this group of screens.

SMILES | Bim-Mcl-1 | Mcl1-Bid inh | p47phox inh | Mcl1 Noxa PPI | Calpain2 inh | 14-3-3 Bad PPI
CCC(=O)Nc1cc(-c2cc3ccccc3oc2=O)ccc1OC | 0.0 | -29.7 | -6.8 | -10.3 | -7.2 | -9.8
COc1ccc(-c2nc(=S)c3c([nH]2)Oc2ccc(C)cc2C3)cc1O | -4.0 | -28.2 | -15.2 | 66.0* | 26.9 | 13.2
CC(C)CSc1oc(-c2ccco2)nc1S(=O)(=O)c1ccccc1 | · | -16.4 | -18.5 | 8.8 | 21.4 | 7.4
CCOC(=O)N/N=C\C=C\c1ccc2c(c1)OCO2 | 2.0 | -16.8 | -24.1 | 21.4 | -24.9 | -17.8
COc1ccc(S(=O)(=O)N2CCCCC2)cc1NC(=O)c1ccc([N+](=O)[O-])o1 | 10.0 | -18.8 | -5.6 | 9.2 | -24.0 | -0.7
O=C(Nc1ccccc1)c1[nH]ncc1[N+](=O)[O-] | -2.0 | -12.9 | -9.3 | 1.7 | 3.8 | 5.6
Cc1cc(-c2ccccc2)nc(Oc2ccc(C(C)(C)C)cc2)c1S(C)(=O)=O | -3.0 | -29.0 | -7.3 | 7.4 | 48.4 | 0.8
O=C(Cc1csc(N2CCOCC2)n1)N/N=C/c1ccc(Cl)cc1Cl | -103.0 | -73.0 | -16.2 | -5.7 | -58.4 | -5.2
CC(C)NC(=O)c1ccccc1-c1nc(-c2ccccc2Cl)no1 | 0.0 | -0.6 | -21.9 | -9.9 | -28.0 | 0.7
CC(=O)Nc1sc(N/N=C\c2ccccc2F)nc1-c1cccs1 | -8.0 | -8.8 | -10.3 | 62.0* | -58.8 | 5.0
COc1cc(CN2CCN(C(=O)CC(C)C)CC2)cc(OC)c1O | -8.0 | 50.9* | -8.5 | 10.5 | -24.5 | 38.8
CCN(CC(=O)Nc1ccc2c(c1)OCCO2)S(=O)(=O)c1cccs1 | -3.0 | 64.3* | -5.9 | 3.8 | 4.7 | -3.9
C=C(C)C1CC=C(C)/C(=N/NC(=O)c2cccc([N+](=O)[O-])c2)C1 (stereo unspecified) | 0.0 | -7.2 | 4.0 | 8.7 | 9.1 | -10.2
COc1cc2c(cc1OC)CN(Cc1cccs1)CC2 | -1.0 | 39.9 | -1.9 | 25.9 | -46.0 | 73.8*
O=C1ON=C(c2ccccc2)/C1=C/c1ccc(OS(=O)(=O)c2ccccc2)cc1 | -7.0 | 17.5 | 2.7 | 72.2* | -13.0 | 48.7
Cc1cc(N=Cc2c(O)ccc3cc(Br)ccc23)no1 | 1.0 | -23.2 | 2.0 | 83.9* | -26.3 | 1.9
O=C(c1ccccc1)c1ccc(OCC(O)CNC2CCCc3ccccc32)cc1 (stereo unspecified) | 0.0 | 17.4 | -8.4 | 17.6 | 25.5 | 0.4
CCS(=O)(=O)c1ccc(S(=O)(=O)CC)s1 | 0.0 | 70.5* | -12.5 | -7.1 | 51.6* | 13.2
COC(=O)c1ccc(C2C(C(=O)Nc3ccc(C)cc3C)=C(C)Nc3ncnn32)cc1 (stereo unspecified) | 0.0 | -31.1 | -1.8 | -4.8 | -20.9 | 4.3
COc1ccc(-c2csc(/C(C#N)=C\c3ccc(OC)c([N+](=O)[O-])c3)n2)cc1 | -5.0 | -6.3 | -13.2 | 13.2 | -20.3 | -4.7
CCn1c(C)cc(/C=C2\NC(=O)N(CC(=O)Nc3cccc(C)c3)C2=O)c1C | 0.0 | 32.9 | 6.3 | 32.6 | -118.8 | 66.1
CC(C)Cc1cc(CN2CCCC(CO)(Cc3cccc(Cl)c3)C2)[nH]n1 (stereo unspecified) | -5.0 | -21.4 | -9.0 | 17.2 | 8.0 | -4.1
COc1ccc(NS(=O)(=O)c2ccc(-c3n[nH]c(=S)n3Cc3ccccc3)cc2)cc1 | · | -154.0 | -5.5 | 12.8 | -8.1 | 0.1
CN(c1ccc(OCC(=O)NCc2cccnc2)cc1)S(=O)(=O)c1ccc(Cl)cc1 | 0.0 | -17.5 | -0.6 | 9.0 | 15.8 | -4.8
O=C(Cc1csc(NC(=O)c2ccc(F)cc2)n1)NO | -1.0 | -2.8 | -2.1 | -6.3 | 17.6 | -12.1
SMILES | Bim-Mcl-1 | Mcl1-Bid inh | p47phox inh | Mcl1 Noxa PPI | Calpain2 inh | 14-3-3 Bad PPI
O=C(N/N=C/c1ccc(Cl)c([N+](=O)[O-])c1)c1ccc2nc[nH]c2c1 | -4.0 | -2.0 | -5.4 | 25.4 | -22.6 | -1.4
COc1ccc(Cl)cc1N(C(C)C(=O)NC1CCCC1)S(C)(=O)=O (stereo unspecified) | 1.0 | -40.3 | -12.1 | 10.1 | -2.2 | -3.9
COc1ccc(CCC(=O)Nc2ccc(Cl)c(S(=O)(=O)N3CCCC3)c2)cc1 | · | -14.8 | -39.1 | 3.6 | 30.7 | -0.4
C#CCOCCOCCOCCNc1nc(N2CCN(C(=O)[C@H]([C@@H](C)CC)n3cc(CCCN=C(N)N)nn3)CC2)nc(N2CCN(C(=O)[C@H](C)n3cc(CCCN=C(N)N)nn3)CC2)n1 | -4.0 | 45.1 | 10.1 | 36.5 | -10.7 | 75.1*
COc1cc(/C=N/NC(=O)Cc2csc(N3CCOCC3)n2)cc(OC)c1O | 3.0 | 11.4 | 9.9 | 58.1* | -40.8 | 1.8
COc1cc2c(cc1OC)CN(CC(=O)Nc1ccc(C#N)cc1)CC2 | 5.0 | 98.2* | -20.9 | 5.7 | -35.4 | -17.2
Cc1c(C(=O)OC(C)C)[nH]c2c1C(=O)CCC2 | -2.0 | -19.6 | + | -3.3 | 4.0 | -14.5
COc1cc(Cl)cc(C2NC(=S)NC(c3ccccc3)=C2C(C)=O)c1OCC(=O)O (stereo unspecified) | -10.0 | -12.7 | -0.8 | 18.6 | 7.2 | 1.6
COCCN1Cc2cccc(C(=O)Nc3cccc(C)c3C)c2C1=O | -3.0 | 91.4* | -14.2 | 90.4* | 4.7 | -1.3
C/C(=N\NC1=NCCN1)c1ccc(N)c([N+](=O)[O-])c1 | · | -66.7 | 2.9 | 42.2 | 7.9 | 16.4
Cn1c(=O)c2c(-c3ccc(OC(F)F)cc3)cc(-c3ccccc3)nc2n(C)c1=O | · | -87.0 | -16.4 | 33.9 | -7.4 | 2.2
O=C(c1c(F)c(F)c(F)c(F)c1F)N1CCN(c2cccc(C(F)(F)F)c2)CC1 | -10.0 | 2.5 | -13.7 | -22.8 | -17.1 | 4.3
Clc1ccc2nc(CN3CCCc4ccccc43)cn2c1 | -4.0 | 100.3* | -18.6 | 47.0 | 7.4 | 5.7
N#Cc1c(N)sc(=S)c2c1CCN(Cc1ccccc1)C2 | 3.0 | -1.2 | -9.6 | 71.0* | -424.5 | 19.7
C/C=C(\C)CN1CCN(c2ccccc2)CC1 | -2.0 | 44.7 | 0.5 | 45.1 | 20.1 | 73.7*
O=C(Nc1ccc(N2CCOCC2)cc1)Nc1ccc(Cl)c(Cl)c1 | -131.0 | -21.2 | -21.5 | 81.8* | -54.2 | -10.5
CNC[C@H](O)c1ccc(O)c(O)c1 | 0.0 | -5.9 | 51.1* | 14.8 | 19.0 | 1.7

High-throughput results (PubChem)
